Assay results from the supplement of paper PMC10646978.
± gives the standard deviation.

Legend:
Details in all cases: modulator concentration 10 µM
[1] = test system: RAW-Dual (murine macrophage reporter line); test: NF-kB reporter (SEAP) activity fold change vs agonist alone; higher = enhanced NF-kB activity
How it was run: (§1)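 RAW-Dual murine macrophage reporter cells were seeded at 50 000 per well in 384-well plates and pre-incubated 1 hour at 37 °C with compound pin-transferred to 10 μM final. After 1 hour, a PRR agonist was added and cells incubated overnight. Supernatant NF-κB (SEAP, QUANTI-Blue, 620 nm absorbance) and IRF (Lucia luciferase, QUANTI-Luc, luminescence) signals were divided by the mean agonist-only control on the same plate to give fold change. Two replicate plates were averaged, with errors by propagation.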

[2] = test system: RAW-Dual (murine macrophage reporter line); test: IRF reporter (Lucia luciferase) activity fold change vs agonist alone; higher = enhanced IRF activity
How it was run: as §1

[3] = test system: RAW-Dual (murine macrophage reporter line); test: viability score (confluency relative to resting cells, overnight) (fraction); higher = more viable, active = viable (0.7 or more)
How it was run: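 Overnight exposure to 10 μM final compound was carried out on RAW-Dual macrophages in 384-well plates. IncuCyte software generated two confluency masks over all wells imaged with IncuCyte. The viability score gives confluency in relation to resting cells. A compound met the cutoff if each mask exceeded 70% of resting cells.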

[4] = agonist: CpG ODN 1826 0.5 ug/mL

Compound	NF-kB reporter [1, 4]	NF-kB reporter ([1]; agonist: LPS 0.1 ug/mL)	NF-kB reporter ([1]; agonist: MPLA […])	IRF reporter ([2]; agonist: 3'3'-cGAMP 10 ug/mL)	IRF reporter ([2]; agonist: LPS 0.1 ug/mL)	IRF reporter ([2]; agonist: MPLA […])	viability score [3]
CC(C)c1noc(CN2CCC(n3nc(C(F)(F)F)n(C)c3=O)CC2)n1	0.975 ± 0.13	1.11 ± 0.091	0.939 ± 0.069	0.993 ± 0.05	1.08 ± 0.12	1.15 ± 0.13	1 (active)
CCN1C(=O)C(=Cc2nc3ccccc3c(=O)n2-c2ccc(C)cc2)c2ccccc21	1.06 ± 0.085	1.08 ± 0.071	0.994 ± 0.077	0.89 ± 0.035	1.55 ± 0.28	1.11 ± 0.078	1.01 (active)
Cc1ccc(NC(=O)c2ccc(CN3CCN(C)CC3)cc2)cc1Nc1nc(-c2cccnc2)cs1	0.228 ± 0.018	1.18 ± 0.067	1.74 ± 0.17	0.414 ± 0.051	0.703 ± 0.051	0.691 ± 0.058	0.981 (active)
O=S(=O)(Cc1ccccc1)c1nc2ccccc2n1Cc1ccc(Cl)cc1	0.661 ± 0.045	1.1 ± 0.071	0.978 ± 0.057	1.32 ± 0.059	1.35 ± 0.092	1.36 ± 0.19	0.965 (active)
CC(=Cc1ccccc1)CN1CC(C)OC(C)C1 (configuration not stated)	0.788 ± 0.063	0.788 ± 0.05	1.04 ± 0.12	0.933 ± 0.044	1.28 ± 0.074	1.47 ± 0.17	0.956 (active)
O=S(=O)(N=Cc1c(O)ccc2ccccc12)c1cccs1	1.05 ± 0.23	1 ± 0.079	0.876 ± 0.12	0.74 ± 0.022	0.988 ± 0.15	0.992 ± 0.2	0.999 (active)
Cc1ccc(-c2ncnn2-c2ccc(Cl)cc2)cc1	0.922 ± 0.072	0.785 ± 0.051	1.02 ± 0.11	0.695 ± 0.036	1.26 ± 0.073	1.4 ± 0.15	1.01 (active)
CCN(CC)CCOCCOC(=O)C1(c2ccccc2)CCCC1 [Prestw-387]	0.668 ± 0.12	1.14 ± 0.12	0.993 ± 0.12	0.684 ± 0.019	1.03 ± 0.12	1.11 ± 0.19	0.993 (active)
Br.COc1ccc2c3c1OC1CC(O)C=CC31CCN(C)C2 (configuration not stated)	1.06 ± 0.082	0.892 ± 0.095	1.04 ± 0.1	1 ± 0.04	1.34 ± 0.18	1.43 ± 0.27	0.999 (active)
CCOC(=O)n1ccn(C)c1=S	1.26 ± 0.21	1.04 ± 0.33	0.909 ± 0.067	0.913 ± 0.03	1.18 ± 0.48	1.11 ± 0.09	0.992 (active)
Nc1ccc(O)c(C(=O)O)c1	1.08 ± 0.089	0.898 ± 0.12	1.04 ± 0.022	0.956 ± 0.053	0.923 ± 0.084	1.03 ± 0.13	0.989 (active)
CSCCC(NC(C)=O)C(=O)N1CCC(n2c(C)nc3ccccc32)C1 (configuration not stated)	1.07 ± 0.063	0.96 ± 0.074	0.952 ± 0.025	0.98 ± 0.04	0.968 ± 0.086	0.957 ± 0.25	1 (active)
CCC(C)NS(=O)(=O)c1ccc([N+](=O)[O-])cc1 (configuration not stated)	1.13 ± 0.11	1.05 ± 0.075	0.977 ± 0.034	0.883 ± 0.05	1.13 ± 0.1	1.18 ± 0.14	0.998 (active)
COc1cccc(S(=O)(=O)NCc2sc(-c3ccccc3)nc2C)c1	1.26 ± 0.12	1.1 ± 0.086	0.901 ± 0.045	0.922 ± 0.059	1.11 ± 0.12	1.16 ± 0.28	0.942 (active)
Cn1c(=O)[nH]c(=O)c2c1nc(N1CCCCC1)n2CCC#N	1.1 ± 0.07	1.09 ± 0.07	0.952 ± 0.071	0.945 ± 0.033	1.33 ± 0.093	1.1 ± 0.16	1 (active)
COc1cc(NC(=O)COc2ccc(C(C)C)c(C)c2)c(OC)cc1Cl	0.818 ± 0.038	1.04 ± 0.1	1.71 ± 0.75	1.01 ± 0.047	1.25 ± 0.19	1.28 ± 0.39	0.96 (active)
Cc1ccc(C2(c3ccc(C)cc3)CC2C(=O)Nc2cccnc2)cc1 (configuration not stated)	0.883 ± 0.061	0.985 ± 0.076	0.82 ± 0.023	1.02 ± 0.036	1.01 ± 0.062	0.91 ± 0.14	0.998 (active)
O=C(Nc1ccccc1)NC1CCS(=O)(=O)C1 (configuration not stated)	1.02 ± 0.096	1.09 ± 0.1	0.998 ± 0.042	0.97 ± 0.054	0.889 ± 0.16	0.88 ± 0.18	0.995 (active)
Cc1ccc(C)c(C(=O)c2ccccc2NC(=O)c2ccccn2)c1	0.733 ± 0.041	0.85 ± 0.071	0.839 ± 0.054	1.01 ± 0.068	1.18 ± 0.15	1.11 ± 0.13	1.01 (active)
CN1CCN(C2=NC(=O)C(=Cc3ccc(Cl)cc3Cl)S2)CC1	0.833 ± 0.076	0.86 ± 0.068	1.15 ± 0.099	0.956 ± 0.051	1.42 ± 0.099	1.59 ± 0.18	0.999 (active)
CC(C)CN(C[C@@H](O)[C@H](Cc1ccccc1)NC(=O)O[C@H]1CO[C@H]2OCC[C@H]21)S(=O)(=O)c1ccc(N)cc1.CCO	1.7 ± 0.13	1.11 ± 0.063	1.7 ± 0.042	0.998 ± 0.056	0.982 ± 0.12	1 ± 0.081	0.996 (active)
COc1ccc(OC2CCN(C(=O)C3CCOC3)C2)nn1 (configuration not stated)	0.955 ± 0.12	1.04 ± 0.1	0.949 ± 0.11	1 ± 0.083	1.12 ± 0.072	1.23 ± 0.14	0.999 (active)
CCN1CCCC1CNC(=O)c1cc(S(N)(=O)=O)ccc1OC (configuration not stated)	1.01 ± 0.11	1.06 ± 0.07	0.992 ± 0.052	1.02 ± 0.11	0.982 ± 0.11	0.865 ± 0.068	1 (active)
COc1ccc(C2=CC(c3cc(OC)c(OC)c(OC)c3)n3ncnc3N2)cc1 (configuration not stated)	1.26 ± 0.087	1.08 ± 0.066	1.22 ± 0.087	1.15 ± 0.047	1.07 ± 0.07	1.27 ± 0.15	0.985 (active)
Cn1nc(CNS(=O)(=O)c2cccc(C(F)(F)F)c2)c2c1CCOC2	1.13 ± 0.34	1.08 ± 0.061	1.02 ± 0.065	0.955 ± 0.035	1.05 ± 0.13	1.12 ± 0.11	1 (active)
Nc1ccn([C@@H]2O[C@H](CO)[C@@H](O)[C@@H]2O)c(=O)n1	1.36 ± 0.27	1.38 ± 0.13	1.38 ± 0.19	0.687 ± 0.025	1.08 ± 0.16	1.14 ± 0.12	0.35 (inactive)
